Measured values: PubChem BioAssay (NCI)
About 79,000 compounds went through this panel and 15% of them were active in at least one assay; those are over-represented in the sample as a whole. Activity calls are given as the source filed them. Cut-off read from the data, not from the text of the source: active = growth inhibition above about 70%; inactive = the rest.

Assays:
[1] = NCI Yeast Anticancer Drug Screen. Data for the rad52 strain (AID 147);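 note: 0% = growth of vehicle-treated control cultures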; conditions: S. cerevisiae rad52 mutant growth inhibition, stronger effect = higher value
Procedure, shortened: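 Inhibition of yeast growth, referenced to vehicle controls, was the measured output for a strain with defective DNA damage repair.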

[2] = NCI Yeast Anticancer Drug Screen. Data for the wt1 strain (AID 149);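 note: 0% = growth of vehicle-treated wt1 cultures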; conditions: S. cerevisiae wt1 strain (SPY 50644) growth inhibition, stronger effect = higher value
Procedure, shortened: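 The wt1 strain was treated with compounds, and growth was compared with vehicle-treated cultures to give inhibition.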

[3] = NCI Yeast Anticancer Drug Screen. Data for the rad50EPP+ strain (AID 151);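 note: 0% = growth of vehicle-treated control cultures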; conditions: S. cerevisiae rad50 mutant strain, stronger effect = higher value
Procedure, shortened: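 Genetically defined yeast (rad50EPP+, DNA damage repair alteration) is grown with compound, and inhibition of growth is expressed relative to vehicle-treated controls.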

[4] = NCI Yeast Anticancer Drug Screen. Data for the mgt1 strain (AID 153); conditions: S. cerevisiae mgt1 mutant growth inhibition, stronger effect = higher value
Procedure, shortened: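 In the mgt1 strain, test compounds were added and growth inhibition was determined relative to vehicle-treated controls.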

[5] = NCI Yeast Anticancer Drug Screen. Data for the rad50 strain (AID 155);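 note: 0% = growth of vehicle-only cultures of the same strain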; conditions: S. cerevisiae rad50 strain growth inhibition, stronger effect = higher value
Procedure, shortened: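 Cells are treated with compound, grown, and their growth is then scored against vehicle-only cultures of the same repair-deficient yeast strain.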

[6] = NCI Yeast Anticancer Drug Screen. Data for the mec2-1 strain (AID 157); conditions: S. cerevisiae mec2-1 strain, stronger effect = higher value
Procedure, shortened: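 Each compound was tested on mec2-1 yeast, a strain altered in DNA damage repair or cell cycle control. Growth inhibition is reported relative to vehicle.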

[7] = NCI Yeast Anticancer Drug Screen. Data for the rad14 strain (AID 159);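 note: 0% = growth of vehicle-treated control cultures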; conditions: S. cerevisiae rad14 strain growth inhibition, stronger effect = higher value
Procedure, shortened: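 Readout: yeast growth inhibition, referenced to vehicle-only cultures. Strain bears a defined alteration in DNA damage repair.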

[8] = NCI Yeast Anticancer Drug Screen. Data for the sgs1 mgt1 strain (AID 161);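 note: 0% = growth of cultures given vehicle only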; conditions: S. cerevisiae sgs1 mgt1 strain, stronger effect = higher value
Procedure, shortened: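 Test agents were incubated with a DNA-repair-mutant yeast strain. Growth was then read and compared against vehicle-treated controls.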

[9] = NCI Yeast Anticancer Drug Screen. Data for the CLN2oe strain (AID 163);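 note: 0% = growth of vehicle-only control cultures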; conditions: S. cerevisiae CLN2oe strain, stronger effect = higher value
Procedure, shortened: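 First, the altered yeast strain was treated with each compound; second, its growth was measured; finally, inhibition was derived by comparison with vehicle controls.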

[10] = NCI Yeast Anticancer Drug Screen. Data for the cln2 rad14 strain (AID 165);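 note: 0% = growth equal to vehicle treated cultures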; conditions: S. cerevisiae cln2 rad14 strain, stronger effect = higher value
Procedure, shortened: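 Test compounds were added to cln2 rad14 yeast cultures; inhibition of growth was then determined by comparison with vehicle treatment.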

[11] = NCI Yeast Anticancer Drug Screen. Data for the bub3 strain (AID 167); conditions: S. cerevisiae bub3 mutant strain, stronger effect = higher value
Procedure, shortened: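 Part of a panel of yeast mutants defective in DNA damage repair or cell cycle regulation. Each strain is grown with compound, and inhibition is calculated relative to solvent-treated cultures.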

[12] = NCI Yeast Anticancer Drug Screen. Data for the wt2 strain (AID 169);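 note: 0% = growth of vehicle-treated yeast cultures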; conditions: S. cerevisiae wt2 strain growth inhibition, stronger effect = higher value
Procedure, shortened: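 The panel's yeast strains carry defined changes in DNA repair or cell cycle genes. Each strain is grown with compound, and growth loss is scored relative to vehicle.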

[13] = NCI Yeast Anticancer Drug Screen. Data for the mlh1 strain (AID 171);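 note: 0% = growth of vehicle-treated control cultures of the same strain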; conditions: S. cerevisiae mlh1 strain growth inhibition, stronger effect = higher value
Procedure, shortened: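 Inhibition values reflect reduced yeast growth in the presence of compound, referenced to vehicle controls, using a strain chosen for its alteration in DNA repair or cell cycle control.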

[14] = NCI Yeast Anticancer Drug Screen. Data for the sgs1 strain (AID 173);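 note: 0% = growth of vehicle-only control cultures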; conditions: S. cerevisiae sgs1 mutant, stronger effect = higher value
Procedure, shortened: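 Vehicle-treated cultures served as reference for growth inhibition of a yeast strain altered in DNA damage repair or cell cycle control after compound exposure.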

[15] = NCI Yeast Anticancer Drug Screen. Data for the mlh1 rad18 strain (AID 175); conditions: S. cerevisiae mlh1 rad18 strain growth inhibition, stronger effect = higher value
Procedure, shortened: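 Inhibition values reflect reduced growth of mutant yeast versus vehicle-treated controls following compound exposure; the mutations affect DNA damage repair.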

[16] = NCI Yeast Anticancer Drug Screen. Data for the rad18 strain (AID 177); conditions: S. cerevisiae rad18 mutant growth inhibition, stronger effect = higher value
Procedure, shortened: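 Steps: expose repair-mutant yeast to compound; measure growth; express as inhibition relative to vehicle control.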

[17] = at 5.0 µM (retest, dose inferred, filed as 0.5)
[18] = at 50.0 µM (retest, dose inferred, filed as 5.0)

Measured: growth inhibition

COC(=O)C1=C(C(=O)OC)C2(C)C=CC1O2 (stereo unspecified)
active: [1]; at 33.0 µM 70% | [1]; at 100.0 µM 91% | [2]; at 100.0 µM 93% | [4]; at 100.0 µM 86% | [5]; at 33.0 µM 72% | [5]; at 50.0 µM 81.2% | [5]; at 100.0 µM 91% | [6]; at 50.0 µM 86.8% | [6]; at 100.0 µM 87% | [7]; at 100.0 µM 87% | [8]; at 50.0 µM 82.2% | [11]; at 33.0 µM 75% | [11]; [18] 74% | [11]; at 50.0 µM 89.6% | [11]; at 100.0 µM 94% | [12]; at 33.0 µM 91% | [12]; at 100.0 µM 97% | [13]; at 100.0 µM 90% | [14]; at 33.0 µM 84% | [14]; at 100.0 µM 95% | [15]; at 50.0 µM 86.2% | [16]; at 100.0 µM 89%
inactive: [1]; at 1.2 µM -1% | [1]; at 3.7 µM -4% | [1]; at 11.0 µM 21% | [2]; at 1.2 µM 0% | [2]; at 3.7 µM 7% | [2]; at 11.0 µM 30% | [2]; at 33.0 µM 62% | [3]; at 1.2 µM -11% | [3]; at 3.7 µM -34% | [3]; at 11.0 µM -12% | [3]; at 33.0 µM 20% | [3]; at 100.0 µM 19% | [4]; at 1.2 µM -4% | [4]; at 3.7 µM -9% | [4]; at 11.0 µM -3% | [4]; at 33.0 µM 32% | [5]; at 1.2 µM -15% | [5]; at 3.7 µM -13% | [5]; [17] -135% | [5]; at 11.0 µM 7% | [5]; [18] 53% | [6]; at 1.2 µM -2% | [6]; at 3.7 µM -1% | [6]; [17] -43% | [6]; at 11.0 µM 1% | [6]; at 33.0 µM 26% | [6]; [18] 43% | [7]; at 1.2 µM 1% | [7]; at 3.7 µM 15% | [7]; at 11.0 µM 17% | [7]; at 33.0 µM 33% | [8]; [17] -55% | [8]; [18] 63% | [9]; at 1.2 µM -7% | [9]; at 3.7 µM -5% | [9]; at 11.0 µM -4% | [9]; at 33.0 µM 15% | [9]; at 100.0 µM 42% | [10]; [17] -46% | [10]; [18] -7% | [10]; at 50.0 µM 19.1% | [11]; at 1.2 µM -9% | [11]; at 3.7 µM -3% | [11]; [17] -62% | [11]; at 11.0 µM 10% | [12]; at 1.2 µM -4% | [12]; at 3.7 µM -3% | [12]; at 11.0 µM 52% | [13]; at 1.2 µM -14% | [13]; at 3.7 µM -10% | [13]; at 11.0 µM -7% | [13]; at 33.0 µM 52% | [14]; at 1.2 µM -4% | [14]; at 3.7 µM -4% | [14]; at 11.0 µM 33% | [15]; [17] -114% | [15]; [18] 48% | [16]; at 1.2 µM -10% | [16]; at 3.7 µM -6% | [16]; at 11.0 µM 10% | [16]; at 33.0 µM 62%

Cc1cc2c(cc1C(=O)CCC(=O)O)CC1(C2)Cc2cc(C)c(C(=O)CCC(=O)O)cc2C1
inactive: [1]; at 1.2 µM 3% | [1]; at 3.7 µM 6% | [1]; at 11.0 µM 11% | [1]; at 33.0 µM 25% | [1]; at 100.0 µM 47% | [2]; at 1.2 µM 3% | [2]; at 3.7 µM 4% | [2]; at 11.0 µM 12% | [2]; at 33.0 µM 21% | [2]; at 100.0 µM 35% | [3]; at 1.2 µM 1% | [3]; at 3.7 µM 0% | [3]; at 11.0 µM 8% | [3]; at 33.0 µM 15% | [3]; at 100.0 µM 30% | [4]; at 1.2 µM 2% | [4]; at 3.7 µM 6% | [4]; at 11.0 µM 12% | [4]; at 33.0 µM 36% | [4]; at 100.0 µM 42% | [5]; at 1.2 µM 3% | [5]; at 3.7 µM 2% | [5]; [17] 13% | [5]; at 11.0 µM 9% | [5]; at 33.0 µM 21% | [5]; [18] 36% | [5]; at 50.0 µM 56.5% | [5]; at 100.0 µM 42% | [6]; at 1.2 µM -2% | [6]; at 3.7 µM 1% | [6]; [17] -4% | [6]; at 11.0 µM 12% | [6]; at 33.0 µM 26% | [6]; [18] 14% | [6]; at 50.0 µM 31.5% | [6]; at 100.0 µM 56% | [7]; at 1.2 µM -1% | [7]; at 3.7 µM 2% | [7]; at 11.0 µM 8% | [7]; at 33.0 µM 22% | [7]; at 100.0 µM 44% | [8]; [17] -4% | [8]; [18] 29% | [8]; at 50.0 µM 49.9% | [9]; at 1.2 µM -5% | [9]; at 3.7 µM 2% | [9]; at 11.0 µM 14% | [9]; at 33.0 µM 27% | [9]; at 100.0 µM 41% | [10]; [17] 16% | [10]; [18] 47% | [10]; at 50.0 µM 38.4% | [11]; at 1.2 µM -4% | [11]; at 3.7 µM 0% | [11]; [17] 13% | [11]; at 11.0 µM 9% | [11]; at 33.0 µM 17% | [11]; [18] 62% | [11]; at 50.0 µM 54.8% | [11]; at 100.0 µM 54% | [12]; at 1.2 µM 0% | [12]; at 3.7 µM 2% | [12]; at 11.0 µM 10% | [12]; at 33.0 µM 26% | [12]; at 100.0 µM 46% | [13]; at 1.2 µM 5% | [13]; at 3.7 µM 5% | [13]; at 11.0 µM 14% | [13]; at 33.0 µM 27% | [13]; at 100.0 µM 50% | [14]; at 1.2 µM 2% | [14]; at 3.7 µM 7% | [14]; at 11.0 µM 14% | [14]; at 33.0 µM 33% | [14]; at 100.0 µM 69% | [15]; [17] -1% | [15]; at 50.0 µM 67.8% | [16]; at 1.2 µM 1% | [16]; at 3.7 µM 1% | [16]; at 11.0 µM -3% | [16]; at 33.0 µM 22% | [16]; at 100.0 µM 63%
active: [15]; [18] 70%
